This is an account of results in PubChem BioAssay (NCI).

Some test systems named below: SR leukemia; RPMI-8226 leukemia; OVCAR-8 ovarian; OVCAR-5 ovarian; OVCAR-4 ovarian; SK-OV-3 ovarian; IGROV1 ovarian; OVCAR-3 ovarian; HS 578T breast; NCI/ADR-RES ovarian; T-47D breast; BT-549 breast; MDA-MB-435 melanoma; SW-620 colon; MCF7 breast; HCT-116 colon; HCC-2998 colon; KM12 colon.
Common to all, as to assay: NCI-60 one-dose screen, 48 h (100 = growth as untreated, 0 = no growth, -100 = all killed)
Conditions in all cases: 10 µM unless noted

Each structure is given as a SMILES string. The panel holds about 83,000 compounds, 20% with a hit somewhere; the sample as a whole holds those more often.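 Percent growth is the endpoint: 0 to 100 indicates growth inhibition (40 means 60% inhibition), 0 means no net growth, and negative values indicate cell death.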 A number with no mark means an inactive call. Active and inactive are the calls of the source. How the source made its calls: active means growth percent below 10; inactive means the rest.

For the compound `O=S(=O)(Nc1cc(F)cc(F)c1)c1ccc(-c2cnc(C3CC3)o2)cc1`, the growth with SR leukemia was 16.2%; in the assay on RPMI-8226 leukemia, 26.5%; in the assay with OVCAR-8 ovarian it was 49.6%; in the assay on OVCAR-5 ovarian it was 71%; in the assay with OVCAR-4 ovarian, 67.8%; in the assay with SK-OV-3 ovarian it was 60.2%. The growth in the assay on IGROV1 ovarian was 34.3%; with OVCAR-3 ovarian, 2.74% (active); in the assay on HS 578T breast, 14.4%; with NCI/ADR-RES ovarian, 26.4%; with T-47D breast, 29.8%; in the assay with BT-549 breast it was 36.1%. For the same compound, the growth in the assay on MDA-MB-435 melanoma was -23.6% (active); in the assay on SW-620 colon, 17.2%; with MCF7 breast, 14.3%; with HCT-116 colon, 19.1%; in the assay with HCC-2998 colon, 67.3%; with KM12 colon, 19.2%.
As for `ClC(Cl)c1nc(-c2ccccc2)n2nc(-c3ccccc3)cc2n1`, the growth with SR leukemia was 7.56% (active); with RPMI-8226 leukemia it was 0.699% (active); in the assay on OVCAR-8 ovarian, 16.5%; in the assay with OVCAR-5 ovarian, 0.621% (active); in the assay with OVCAR-4 ovarian it was -10.8% (active); with SK-OV-3 ovarian it was 9.58% (active). Further, the growth is 52.7% in the assay with IGROV1 ovarian; -28.3% (active) with OVCAR-3 ovarian; -27.3% (active) with HS 578T breast; 6.09% (active) in the assay with NCI/ADR-RES ovarian; 28.5% in the assay with T-47D breast; 77.2% in the assay with BT-549 breast. For the same compound, the growth is 12% in the assay on MDA-MB-435 melanoma; -35.3% (active) in the assay with SW-620 colon; 3.37% (active) in the assay on MCF7 breast; 4.82% (active) in the assay with HCT-116 colon; -82.1% (active) in the assay on HCC-2998 colon; -32% (active) in the assay on KM12 colon.
In the case of `Cc1ccc2c(c1)=C/C(=C\c1cc(-c3ccccc3)[nH]c1O)C(=O)N=2`, the growth is 14.1% in the assay on SR leukemia; 33.8% with RPMI-8226 leukemia; 50.6% with OVCAR-8 ovarian; 78.9% in the assay with OVCAR-5 ovarian; 59.7% in the assay with OVCAR-4 ovarian; 65.7% with SK-OV-3 ovarian. Also, the growth was 40.7% in the assay with IGROV1 ovarian; 16.1% in the assay with OVCAR-3 ovarian; 41.9% in the assay with HS 578T breast; 43.7% with NCI/ADR-RES ovarian; 40.2% in the assay on T-47D breast; 29.9% in the assay on BT-549 breast. Further, the growth with MDA-MB-435 melanoma is -1.51% (active); with SW-620 colon it was 32.8%; in the assay with MCF7 breast, 21.5%; with HCT-116 colon, 17.6%; in the assay with HCC-2998 colon it was 56.6%; in the assay with KM12 colon it was 28.3%.
As for `CN(C)c1ccc(/C=N\NC(=O)c2ccc3nc(-c4ccc(Cl)cc4)[nH]c3c2)cc1`, the growth with SR leukemia was 20.7%; with RPMI-8226 leukemia, 67.4%; with OVCAR-8 ovarian, 51.3%; in the assay on OVCAR-5 ovarian, 89.2%; in the assay with OVCAR-4 ovarian, 36.4%; in the assay with SK-OV-3 ovarian, 98.3%. Also, the growth was 40.2% with IGROV1 ovarian; 70.7% in the assay on OVCAR-3 ovarian; 70% in the assay on HS 578T breast; 77% in the assay with NCI/ADR-RES ovarian; 59.4% in the assay on T-47D breast; 106% in the assay on BT-549 breast. The growth was 93.9% in the assay with MDA-MB-435 melanoma; 46.3% in the assay with SW-620 colon; 17.4% in the assay on MCF7 breast; 48.6% in the assay with HCT-116 colon; 79% in the assay with HCC-2998 colon; 64.9% in the assay with KM12 colon.
Take `Cc1nc2sc(C(=O)Nc3ccccn3)c(N)c2cc1C(C)O` (configuration not stated): the growth is 15.2% in the assay with SR leukemia; 94.5% in the assay on RPMI-8226 leukemia; 92.5% with OVCAR-8 ovarian; 77.9% with OVCAR-5 ovarian; 81% with OVCAR-4 ovarian; 65.2% with SK-OV-3 ovarian. The growth with IGROV1 ovarian is 70.4%; with OVCAR-3 ovarian it was 76.5%; in the assay with HS 578T breast, 74.7%; in the assay on NCI/ADR-RES ovarian it was 74.2%; in the assay with T-47D breast, 73.1%; with BT-549 breast it was 85.1%. Further, the growth in the assay with MDA-MB-435 melanoma was -31.6% (active); in the assay on SW-620 colon, 48.8%; in the assay on MCF7 breast it was 29.6%; in the assay with HCT-116 colon, 48.1%; with HCC-2998 colon, 74.8%; in the assay on KM12 colon, 37.5%.
On to `CCCCCCCCn1ccc2cc(NC(=O)CN=[N+]=[N-])ccc21`, for which the growth in the assay with SR leukemia is 100%; in the assay on RPMI-8226 leukemia, 99.2%; in the assay on OVCAR-8 ovarian, 96.9%; in the assay with OVCAR-5 ovarian, 98.2%; in the assay with OVCAR-4 ovarian, 103%; with SK-OV-3 ovarian, 111%. For the same compound, the growth with IGROV1 ovarian is 87.2%; with OVCAR-3 ovarian, 96%; with HS 578T breast, 101%; in the assay with NCI/ADR-RES ovarian, 116%; in the assay with T-47D breast, 94%; with BT-549 breast, 86.5%. Besides, the growth is 108% in the assay with MDA-MB-435 melanoma; 101% with SW-620 colon; 91.1% in the assay on MCF7 breast; 97.5% with HCT-116 colon; 117% in the assay with HCC-2998 colon; 99.4% in the assay on KM12 colon.
As to `COc1cccc(-c2cn3nc(-c4cn(C)c5ccccc45)sc3n2)c1`, the growth with SR leukemia was 24.9%; with RPMI-8226 leukemia it was 97%; in the assay with OVCAR-8 ovarian, 101%; in the assay with OVCAR-5 ovarian, 91.4%; in the assay on OVCAR-4 ovarian it was 93.6%; in the assay with SK-OV-3 ovarian, 93.6%. For the same compound, the growth is 92.8% with IGROV1 ovarian; 99.2% with OVCAR-3 ovarian; 85.7% in the assay with HS 578T breast; 94.3% with NCI/ADR-RES ovarian; 89.9% in the assay on T-47D breast; 102% in the assay with BT-549 breast. Also, the growth in the assay with MDA-MB-435 melanoma is 36.5%; in the assay on SW-620 colon, 89.7%; with MCF7 breast it was 79.5%; in the assay on HCT-116 colon, 91.7%; in the assay on HCC-2998 colon, 93.5%; in the assay with KM12 colon it was 72.6%.
For `COc1ccc(C2[C@@H](Cl)C(=O)N2c2cc(OC)c(OC)c(OC)c2)cc1Cl` (some centres not stated), the growth was 5.49% (active) with SR leukemia; 9.34% (active) in the assay on RPMI-8226 leukemia; 9.75% (active) with OVCAR-8 ovarian; 64.4% in the assay on OVCAR-5 ovarian; 56% in the assay on OVCAR-4 ovarian; -0.0611% (active) in the assay on SK-OV-3 ovarian. In addition, the growth with IGROV1 ovarian was 33.5%; with OVCAR-3 ovarian it was -2.62% (active); in the assay on HS 578T breast it was 31%; in the assay on NCI/ADR-RES ovarian it was 18%; with T-47D breast it was 43.3%; in the assay with BT-549 breast, -19.1% (active). The growth in the assay on MDA-MB-435 melanoma was -20.7% (active); in the assay with SW-620 colon, 21.9%; in the assay on MCF7 breast it was 14.4%; with HCT-116 colon, -9.69% (active); with HCC-2998 colon, 22.8%; in the assay on KM12 colon, 16.3%.
For `O=C(Oc1ccc2c(c1)sc1nc(-c3ccccc3)[nH]c(=O)c12)C(F)(F)F`, the growth in the assay with SR leukemia is 18.9%; with RPMI-8226 leukemia it was 24.1%; with OVCAR-8 ovarian, 40.8%; with OVCAR-5 ovarian it was 73.4%; in the assay with OVCAR-4 ovarian, 51.4%; in the assay with SK-OV-3 ovarian it was 50.2%. Besides, the growth was 32.9% with IGROV1 ovarian; 9.6% (active) in the assay on OVCAR-3 ovarian; 18.8% with HS 578T breast; 7.5% (active) with NCI/ADR-RES ovarian; 32.3% with T-47D breast; 44.3% in the assay with BT-549 breast. Also, the growth is -55.4% (active) in the assay with MDA-MB-435 melanoma; 18.4% in the assay on SW-620 colon; 17.1% with MCF7 breast; 19.8% in the assay with HCT-116 colon; 31.2% in the assay with HCC-2998 colon; 11.2% with KM12 colon.
